Compounds with a hit are over-represented: about 0.9% of the library has one in this group of screens.
Yp Topo-I inh: inhibitors of Yersinia pestis topoisomerase I; Y. pestis Topo-I cleavage product accumulation, plate reader; activity, % at 10 µM; actives 0.064% (n = 360,000); in the data active = activity above about 50%, passing the limit was not always enough
MazF activator: increases E. coli MazEF RNase cleavage of RNA. activation, % at 20 µM. FAM/BHQ RNA-DNA oligo cleavage fluorescence, 5 h. actives 0.32% (n = 350,000). P0AE70. AID 504720; in the data active = activation above about 50%
Target sequence (P0AE70 whole entry, looked up): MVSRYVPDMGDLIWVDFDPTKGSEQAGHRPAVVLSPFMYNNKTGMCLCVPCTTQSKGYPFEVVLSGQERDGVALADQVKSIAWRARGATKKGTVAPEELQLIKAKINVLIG
PriA SSB inh: K. pneumoniae PriA-SSBct interaction inhibition | actives 0.6% (n = 430,000) | AID 1272365 | inhibition, % at 33 µM | AlphaScreen SSBct-PriA binding, biotinylated peptide; in the data active = inhibition mostly above about 37%, no sharp cut-off; inactive = mostly below about 20%
SARS 3CLpro inh: SARS-CoV 3CLpro protease inhibition | P0C6X7 | recombinant SARS-CoV 3CLpro, quenched FRET peptide cleavage | inhibition, % at 6 µM | actives 0.14% (n = 290,000) | AID 1706; in the data active = inhibition above about 12%
Hits are given with their value; ! = repeats disagree.

Cc1c(C(=O)N(C)C)sc2nc(-c3ccccn3)[nH]c(=O)c12 was read as Yp Topo-I inh inactive, MazF activator inactive, PriA SSB inh 47 and SARS 3CLpro inh inactive.
For COc1ccc(C(=O)N/C(=C\c2ccco2)C(=O)NCCCn2ccnc2)cc1 the results were Yp Topo-I inh inactive, MazF activator inactive, PriA SSB inh inactive and SARS 3CLpro inh inactive.
For c1ccc(CSc2ccc(-c3ccccn3)nn2)nc1 the results were Yp Topo-I inh inactive, MazF activator inactive, PriA SSB inh 89 and SARS 3CLpro inh inactive.
Screening CC(C)(C)c1ccc(-c2nc(C#N)c(N3CCCCC3)o2)cc1 returned PriA SSB inh 72.8.
CCCCOc1cccc(C(=O)N=c2sc3ccc(C)c(C)c3n2C)c1 was read as PriA SSB inh inactive.
For CC(C)=NNc1ncnc2nc[nH]c12 the results were Yp Topo-I inh inactive, MazF activator inactive and PriA SSB inh 50.
Screening Cc1cc(OCCCC(=O)NCCc2ccccn2)ccc1Cl returned Yp Topo-I inh inactive, MazF activator 59.9, PriA SSB inh inactive and SARS 3CLpro inh inactive.
CCC(=O)N1CCN(c2cc(N3CCCC3)c(F)cc2[N+](=O)[O-])CC1 was read as Yp Topo-I inh inactive, MazF activator inactive and PriA SSB inh inactive.
O=C(CSc1n[nH]c(-c2ccccn2)n1)Nc1ccccc1F was read as Yp Topo-I inh inactive, MazF activator inactive, PriA SSB inh 50 and SARS 3CLpro inh inactive.
NS(=O)(=O)c1ccc(NN=C2CCCCC2C2CCCCC2)c([N+](=O)[O-])c1 (configuration not stated) was read as PriA SSB inh 40.
CC(=O)Nc1cccc(NC(=O)C(=O)NCc2ccccc2)c1 was read as PriA SSB inh inactive.
`CS(=O)(=O)c1ccc2c(c1)sc1nc(=O)c(C=C3C=CC(=O)C(O)=C3)c(N)n12` gave PriA SSB inh inactive.
For CSc1ccccc1C(=O)NCCc1nc(-c2ccco2)cn1C the results were PriA SSB inh inactive.
CCOc1cccc(CNCCc2c(C)[nH]c3ccc(OC(F)(F)F)cc23)c1O was read as Yp Topo-I inh inactive, MazF activator 51.8, PriA SSB inh inactive and SARS 3CLpro inh inactive.
For O=C(Nc1nc(-c2ccccn2)cs1)c1cc(Cl)ccc1[N+](=O)[O-] the results were Yp Topo-I inh inactive, MazF activator inactive, PriA SSB inh 63.9 and SARS 3CLpro inh inactive.
O=C(NCCSc1ncc(-c2ccccc2)[nH]1)C(=O)Nc1ccc(Cl)cc1 was read as PriA SSB inh inactive.
Screening COC(=O)NCC1(O)Cc2ccccc2C1 returned PriA SSB inh inactive.
`C=CCOc1ccc(C2C(C(=O)c3cccs3)=C(O)C(=O)N2c2nnc(C)s2)cc1` (configuration not stated) gave Yp Topo-I inh inactive, MazF activator 315.0, PriA SSB inh inactive and SARS 3CLpro inh inactive.
`CC/C(=C\c1ccc(N(C)C)cc1)c1ccncc1` gave Yp Topo-I inh inactive, MazF activator inactive and PriA SSB inh 49.
For O=C(Cc1csc(SCC(=O)c2cccs2)n1)NC1CCCCC1 the results were PriA SSB inh inactive.
C#CCSc1nnnn1-c1cccc(Cl)c1 was read as Yp Topo-I inh inactive, MazF activator inactive, PriA SSB inh inactive and SARS 3CLpro inh inactive.
Nc1nc(-c2ccccn2)ns1 was read as PriA SSB inh inactive.
CSc1nccc(-c2nn(-c3ccc(Cl)cc3)ccc2=O)n1 was read as PriA SSB inh 53.
`Cc1cc(C)c2sc(N(Cc3ccco3)C(=O)c3ccc(Cl)cc3)nc2c1` gave PriA SSB inh inactive.
COc1ccc(Br)cc1CNc1ccc(O)cc1 was read as Yp Topo-I inh inactive, MazF activator inactive, PriA SSB inh inactive and SARS 3CLpro inh inactive.
`COc1cc(OC)c(NC(=O)c2cc(-c3cc[nH]c3)n[nH]2)cc1Cl` gave PriA SSB inh 29.
Screening O=C(Nc1nnc(-c2cccs2)o1)c1ccc(Cl)s1 returned PriA SSB inh inactive.
Screening Cc1ccc(NC(=O)C(=O)Nc2ccc(C)cn2)nc1 returned Yp Topo-I inh inactive, MazF activator inactive, PriA SSB inh inactive and SARS 3CLpro inh inactive.
`CN(C)c1ccc(/C=C(/NC(=O)c2ccccc2)C(=O)NCCCn2ccnc2)cc1` gave Yp Topo-I inh inactive, MazF activator 74, PriA SSB inh inactive and SARS 3CLpro inh inactive.
O=C(CSc1nnc(COc2ccc(Cl)cc2)o1)N1c2ccccc2CCc2ccccc21 was read as Yp Topo-I inh 61, MazF activator inactive, PriA SSB inh inactive and SARS 3CLpro inh inactive.
`O=C(CSc1cccc2cccnc12)N1CCc2ccccc2C1` gave PriA SSB inh 91.
CN(C)CCCn1c2c3ccccc3ccc2c2oc(=O)c3ccccc3c21 was read as Yp Topo-I inh inactive, MazF activator 847.1 and PriA SSB inh inactive.
`CC1(C)COc2ccc(NS(=O)(=O)c3ccc(Cl)cc3)cc2NC1=O` gave PriA SSB inh inactive.
Screening NNc1nc(-c2ccccn2)nc2c1CCC2 returned PriA SSB inh 165.
Screening c1ccc(Nc2cccc(Nc3ccccc3)c2)cc1 returned Yp Topo-I inh inactive, MazF activator inactive, PriA SSB inh 66 and SARS 3CLpro inh inactive.
Cc1cc(=O)[nH]c(NN=Cc2ccccn2)n1 was read as PriA SSB inh 83.
Screening Cc1ccc(OCc2nc(C#N)c(N3CCCCC3)o2)cc1 returned Yp Topo-I inh inactive, MazF activator inactive, PriA SSB inh 45 and SARS 3CLpro inh inactive.
`COc1ccccc1NC(=O)CSc1nnc(CCc2c(C)[nH]c(=O)n(C)c2=O)o1` gave PriA SSB inh inactive.
`CC(=O)c1ccc(NN=C(C(N)=O)C2=NC(C)(C)Cc3ccccc32)cc1` gave PriA SSB inh 50.
For CC(=NNc1nc2ccccc2o1)c1ncccn1 the results were Yp Topo-I inh inactive, MazF activator inactive and PriA SSB inh 101.
`COc1cccc(NC(N)=Nc2nc(C(F)(F)F)cc(=O)[nH]2)c1` gave PriA SSB inh inactive.
Cc1ccc(C(=O)Nc2cccc(C(=O)N/N=C/c3ccc(F)cc3)c2)cc1 was read as Yp Topo-I inh inactive, MazF activator 63 and SARS 3CLpro inh inactive.
`COc1ccc(NCc2nn3cc(-c4ccc(OC)c(OC)c4)c4c3n2CCCC4)cc1` gave PriA SSB inh inactive.
Screening CCCNc1nc(SCC)nc2c1cnn2CCNC(=O)c1c(-c2ccccc2Cl)noc1C returned PriA SSB inh 88.
Cc1onc(-c2ccccc2Cl)c1C(=O)NCCn1c(C)cc2ccccc21 was read as Yp Topo-I inh inactive, MazF activator inactive, PriA SSB inh 87 and SARS 3CLpro inh inactive.
CCN(CC)c1ccc(NC2CC(=O)N(CCc3ccc(OC)cc3)C2=O)cc1 (configuration not stated) was read as Yp Topo-I inh inactive, MazF activator 60.5, PriA SSB inh inactive and SARS 3CLpro inh inactive.
Screening CC1CN(c2oc(COc3ccc(Cl)cc3Cl)nc2C#N)CC(C)O1 (configuration not stated) returned Yp Topo-I inh inactive, MazF activator inactive, PriA SSB inh 43 and SARS 3CLpro inh inactive.
Screening Cc1cc(C)c(S(=O)(=O)N2CCOC2CNC(=O)C(=O)NCCCn2ccnc2)c(C)c1 (configuration not stated) returned Yp Topo-I inh inactive, MazF activator inactive, PriA SSB inh 50 and SARS 3CLpro inh inactive.
Screening Cc1cc(C(=O)N(CCCN2CCOCC2)c2nc3c(Cl)cccc3s2)no1 returned PriA SSB inh inactive.
For Cc1ccc(S(=O)(=O)NN)c(C)c1N1CCCC1=O the results were Yp Topo-I inh inactive, MazF activator 165, PriA SSB inh inactive and SARS 3CLpro inh inactive.

Bioassay records as filed in PubChem.
